The structures appear in SMILES notation. Out of some 65,000 compounds screened, about 2,100 (3.2%) showed an effect of 50% or more. The median lay at about -52%. The list comes from a sample in which strong results are over-represented; it also holds similar structures and randomly drawn compounds.

The subject of this test is Plasmodium falciparum. Briefly: Screen against P. falciparum Asexual Blood Stage (ABS), at 5uM. The format is functional, Dd2. To be noted: tested at 5 uM.
For `CN(C)[C@@H]1CN(C(=O)Cc2ccsc2)[C@@H]2CCCO[C@H]12`, the INHIBITION is reported as 32.7%.
In the case of `Cc1ncsc1CN1C[C@H](OCc2ccncc2)[C@H]2OCCC[C@H]21` it was -47.7%; in that of `CCCN1CC2(CCN(c3ncc(F)cn3)CC2)CC1C(=O)O` (stereo not given), -31.5%; in that of `COCCN1CCC2(C1)CN(c1ncc(F)cn1)C2`, -81.1%.
As for `O=C1CC2(CCN(Cc3ccncc3)C2)CN1c1cccc(F)c1` (stereo not given), the INHIBITION is on record as -17.3%.
As for `Cc1cccn2cc(CC(=O)N(CCN(C)C)CC3CCCO3)nc12` (stereo not given), the INHIBITION is reported as -84.6%.
The result for `O=C(N1CCCC1)N1C[C@@H]2CCNC[C@@H]21` reads -67.9%; that for `CCN1CCN(C(=O)COc2ccc(CN(C)S(C)(=O)=O)cc2)CC1`, 3.25%; that for `CC(=O)N1CCCC(c2ccc(N3CCN(C)CC3)cn2)C1` (stereo not given), -0.837%.
In the case of `CS(=O)(=O)N1CCN(CC2CC2)c2ncccc2C1` it was -25.9%.
Consider `Cn1cc(CN2C[C@H]3CN(c4cncnc4)C(=O)[C@H]3C2)cn1`, for which the INHIBITION is recorded as -44.8%.
The result for `O[C@]12CCNC[C@H]1CN(c1ncccc1Cl)CC2` reads -135%; that for `Cc1cnccc1CN1CC[C@H](Oc2cccc(F)c2)[C@@](C)(O)C1`, 80.2%.
Regarding `CNc1nccnc1C1CCN(C(C)C)CC1`, the INHIBITION is recorded as 10.5%.
As for `COCCN1CCN(Cc2ccncc2)c2ncccc2C1`, the INHIBITION is recorded as 6.88%.
In the case of `Cc1sc2c(C3CCCN(C)C3)nc(C)n2c1C` (stereo not given) it was 42.7%; in that of `Cc1c(C2SCC(=O)Nc3c2cnn3C(C)(C)C)cnn1C` (stereo not given), -41.3%.
The result for `CN[C@@H](C)C(=O)N(Cc1cccc(C)c1)Cc1ccccc1OC` reads 83.6%; that for `CN(C)CCCn1ccnc1C1CCCN(c2ncc(Cl)cc2F)C1` (stereo not given), 84.4%; that for `COc1cc(CN(CCCN(C)C)Cc2ccccn2)cc2c1OCO2`, 80.6%.
The result for `c1ccc(CN2CCC3(CC2)CC(Nc2nccs2)CO3)nc1` (stereo not given) reads 75%; that for `Cc1ccc(CC(=O)N2CCCN(Cc3nccn3C)CC2)cn1`, -72.4%; that for `O=C(NCCCNc1ccc(C(F)(F)F)cn1)c1ccc(F)cc1F`, 72.5%.
With `COc1ccc(CN2C[C@H]3CCC[C@@H](CN(C)C)[C@H]3C2)cn1`, the INHIBITION is 50%.
Consider `O=C(c1cc(F)cc(F)c1)N1C[C@H]2CNC[C@H]2C1`, for which the INHIBITION is 1.31%.
In the case of `Cc1cn2c(n1)C(CNCc1cccc3c1OCO3)CCC2` (stereo not given) it was 82.1%; in that of `Cc1cccc(CN2C(=O)CC[C@H]3[C@@H]2CCN3CC(=O)N(C)C)n1`, -71%; in that of `COc1ccc(C)cc1CC(=O)N1CCN(CC(C)O)CC1` (stereo not given), -34.3%.
In the case of `Cc1nc[nH]c1CN(C)CC1CCCN(CCc2ccc(Cl)cc2)C1` (stereo not given) it was 82.9%; in that of `CC(C)CNC(=O)N1C[C@@H]2CCCN[C@@H]2C1`, -5.1%.
In the case of `O=C(c1csc(-c2ncccn2)n1)N1CCN2CCCCC2C1` (stereo not given) it was -32.7%; in that of `Cc1oncc1C(=O)N[C@@H]1CN(C2CCC2)C[C@@H]2CCCO[C@@H]21`, -114%.
With `N#Cc1ccc(OC[C@]23COC[C@H]2CN(Cc2nccs2)C3)nc1`, the INHIBITION came out at -22.3%.
The result for `c1cc(CO[C@@H]2CC[C@H]3[C@H]2OCCN3Cc2ccoc2)ccn1` reads -169%.
`CC(C)CNC(=O)[C@H]1C[C@H]2CN(Cc3cccnc3)C[C@@H]1O2`: the INHIBITION is -30.9%.
For `NCCC(Cc1ccccc1)c1ccco1` (stereo not given), the INHIBITION turned out to be 84.1%.
In the case of `CN(Cc1ccon1)c1nc(-c2ccccn2)nc2c1CCNCC2` it was 76.3%.
The result for `CC(C)CC(=O)N1CCC2(CC1)OCCO2` reads -80.4%.
On to `Cc1cc(N2CCCC2c2cccnc2)nc(C)n1` (stereo not given), for which the INHIBITION came to -10.2%.
In the case of `O=C1Nc2ccccc2CC12CCCN2Cc1cccnc1` (stereo not given) it was -69.2%; in that of `COc1ccc2[nH]c(C[C@@H]3C[C@@H](C(C)C)[C@H](CN(C)C)C=C3C)nc2c1`, 78.9%.
As for `COC(=O)c1ccc(C2SCC(=O)Nc3ccsc32)cc1` (stereo not given), the INHIBITION is -80.9%.
In the case of `COc1cccc(CC(C)NC(=O)NC(C)C)c1` (stereo not given), the INHIBITION is listed as -64.2%.
In the case of `CNC(=O)c1ccc2c(c1)C1(CCN(C(C)C)CC1)C(=O)N2` it was -45.1%; in that of `CC(C)N(C)Cc1cncc2c1CCN(CC(=O)N(C)C)C2`, -31.3%; in that of `Cc1ccc(CN2CCN(C)c3ncccc3C2)o1`, -75.5%.
In the case of `Cc1cc(C)cc(CN2C[C@H]3COC[C@H](N4CCN(C)CC4)[C@H]3C2)c1` it was 94.1%.
On to `Cc1nc(COC[C@H]2CC[C@H]3NCC[C@H]3O2)cs1`, for which the INHIBITION is -29.9%.
The result for `COCCn1ccc2c(C(=O)NC3CN4CCC3CC4)cccc21` (stereo not given) reads -19.8%.
The result for `CC(C)N1CCc2c(CN(C)Cc3ccco3)cncc2C1` reads -16.1%.
As for `O=C1[C@H]2CN(Cc3ccncc3)C[C@H]2CN1c1ccsc1`, the INHIBITION is -92.9%.
In the case of `c1cnc(NC[C@H]2OC[C@@H]3CCN(Cc4nccs4)C[C@@H]32)nc1` it was -52.4%.
For `CCc1ccc(CN2CC[C@@H]3NC(=O)CC[C@@H]32)o1`, the INHIBITION is recorded as 11.1%.
In the case of `CC[C@@H]1N(Cc2ccncc2)CCC[C@]12CCC(=O)N2CCOC` it was -38%; in that of `Cc1n[nH]c(C)c1CNC(=O)c1cn(CCC2CCCCN2)nn1` (stereo not given), -24.9%; in that of `c1ccc(CN2C[C@H]3CCC[C@@]3(COCC3CC3)C2)nc1`, -64.4%.
The result for `Cc1cc(Cc2cccc(C(F)(F)F)c2)cc(C2CCCNC2)n1` (stereo not given) reads 93.9%; that for `CC(C)Nc1ccc2nc(C3CCNCC3)nn2c1`, -54.1%; that for `CNC(=O)c1cn(C(C)(C)C)c2ncccc12`, -148%.
In the case of `Cc1noc(C)c1CN1CC[C@@H]2O[C@@H](COCC3CC3)CC[C@@H]21` it was 0.666%.
For `CC(C)COc1ccc(C2SCC(=O)Nc3c2c(=O)[nH]n3C(C)C)cc1` (stereo not given), the INHIBITION is -35.2%.
In the case of `NC1(c2nc(C(F)(F)F)cc(=O)[nH]2)CCCCC1` it was 4.74%; in that of `CCOC(=O)N1CCC(NC(C)Cc2cc(C)n[nH]2)CC1` (stereo not given), -139%; in that of `Cn1cccc1CNCC1CCCn2cc(C(C)(C)C)nc21` (stereo not given), 75.7%.
For the compound `CC(C)N(C)Cc1cnc2n1CCN(C(=O)NC1CCCC1)C2`, the INHIBITION was 83.4%.
The result for `O=C1[C@H]2CN(Cc3cccs3)C[C@H]2CN1c1cncnc1` reads -85.7%; that for `Cc1cc(C[C@@H]2CCC[C@H]2NCc2cc(C)c(O)c(C)c2)on1`, 79.9%.
In the case of `CCn1cc(CN2CCCN(C(=O)Cc3ccc(C)nc3)CC2)cn1` it was -14.8%; in that of `COc1nc(C)ccc1CNc1cc(N2CCCC2CO)ncn1` (stereo not given), -50.3%.
In the case of `Cc1noc(C)c1CN1CC[C@@H]2O[C@@H](COCC(C)C)CC[C@@H]21` it was -49.5%; in that of `Cc1nn(C)c(C)c1CN1CCNCC1`, -133.5%; in that of `O=S(=O)(C1CC1)N1CCC2(CC1)CN(Cc1ccccn1)CCO2`, -110%.
`c1cncc(CN2CCC3(COCCN(C4CCOCC4)C3)C2)c1` (stereo not given): the INHIBITION amounted to -42%.
The result for `Cc1nn(-c2ccc(C(=O)O)cc2)c2c1C(c1ccsc1)SCC(=O)N2` (stereo not given) reads -82.6%; that for `c1ccc(CO[C@@H]2CN(Cc3ccoc3)[C@@H]3COC[C@@H]32)nc1`, -37.1%; that for `O=C(NC1CCC1)[C@H]1C[C@H]2NCCO[C@@H]2C1`, -269%.
The result for `Cc1cccc2[nH]c(-c3cn(C4CCNCC4)nn3)nc12` reads 73.5%; that for `CN1CCCCC1c1ncc2c(n1)CCN(CCCc1ccccc1)C2` (stereo not given), 89.2%.
Take `Clc1ccccc1C1(c2ccnc(C3CC3)n2)CCNCC1`: the INHIBITION came out at 73.5%.
Consider `O=C(C1CC1)N1CCC2(CC1)OCCO2`, for which the INHIBITION is given as -77.4%.
The result for `COc1cccc(C2SCC(=O)Nc3n[nH]cc32)c1OC(C)C` (stereo not given) reads -75.3%; that for `Cc1cccc(CN2CCN3C[C@H](Oc4cccnc4)C[C@H]3C2)n1`, -91.1%.
In the case of `Cn1cc(CN2CCN(CC3(c4ccccc4)CC3)CC2)cn1` it was 78.9%.
The result for `CN1CC[C@H]2OCC[C@@]2(C(=O)NCCc2ccccn2)C1` reads 12.7%; that for `O=C(Nc1cc(C(F)(F)F)c[nH]c1=O)C1CCCN1` (stereo not given), -151%.
Turning to `c1ccc(OCC2C[C@@H]3[C@@H](C2)OCCN3CC2CCOCC2)nc1` (stereo not given in full), the INHIBITION was -60.7%.
In the case of `COc1ccccc1-c1ncc(CN2CCCC[C@H](N(C)C)C2)s1` it was 70.3%; in that of `CC(N)C(=O)N1CCC(Oc2cccc(C(F)(F)F)c2)CC1` (stereo not given), 76.6%; in that of `c1cncc(N2CCCC3(CN(Cc4cccs4)CCO3)C2)c1` (stereo not given), -22.7%.
Turning to `O=C(c1cc(-n2cccc2)ccc1Cl)N1CCC2(CC1)OCCO2`, the INHIBITION stood at -6.62%.
In the case of `CO[C@H]1CCN(Cc2cccs2)[C@@H]2CN(Cc3ccncc3)C[C@H]12` it was 61.5%.
As for `Cc1cccc(CNC2CCN(CCc3ccncc3)CC2)c1C`, the INHIBITION amounted to 76.3%.
On to `COc1ccc(CN2CCC3(CCCN(c4ncc(F)cn4)C3)C2)cc1` (stereo not given), for which the INHIBITION is on record as 87.1%.
In the case of `Cc1noc(C)c1CN1C(=O)[C@@H]2CC[C@H]1CN(Cc1ncc[nH]1)C2` it was -55.8%.
In the case of `Cc1c(C(C)NCC2CCCC2)cnn1-c1ccc(F)cc1F` (stereo not given) it was 71.9%; in that of `Cc1nc(CN2CCOCC3(CCN(c4ncccn4)C3)C2)cs1` (stereo not given), -42.9%; in that of `COc1ccc(C[C@H]2CNCC[C@@H]2OC)cc1`, 78.3%.
For `Cn1cc(CN2C[C@H]3CCC[C@@]3(COc3cccnc3)C2)cn1`, the INHIBITION is 17.2%.
The result for `OCCN1CCCC(c2cccc(-c3ccccc3F)n2)C1` (stereo not given) reads 83.4%; that for `CCNC(=O)NC(=O)CNC1(c2noc(C)n2)CCCCC1`, -46.9%.
